From PubChem BioAssay AID504467 (National Center for Advancing Translational Sciences (NCATS), 2011)
The whole screen tested about 330,000 compounds, of which about 7,700 (2.3%) were called active. Where a call stands in place of a potency, no number is given. About 26% were inconclusive and are not listed. The call rests on the fitted dose curve; in most records, active means well fitted inhibition curve with a large enough effect; inconclusive means small, poorly fitted or top-dose-only effect, or effect the other way; inactive means flat fitted curve, though single readings scatter. The full list was thinned out, with actives kept by preference.

test: qHTS screen for small molecules that inhibit ELG1-dependent DNA repair in human embryonic kidney (HEK293T) cells expressing luciferase-tagged ELG1; conditions: HEK293T ELG1-luciferase reporter, luminescence, 16 h, DNA damage induced by 5-fluorouridine; series mostly up to 46.1 µM; further: nearly all actives have a fitted effect of over 55% in size
Description: NIH Molecular Libraries Probe Production Network [MLPCN] NIH Chemical Genomics Center [NCGC] MLPCN Grant: 1 R03 MH092164-01 Assay Provider: Kyungjae Myung, NHGRI, NIH Keywords: MLPCN, qHTS, NCGC, genotoxicity, cancer Assay Overview: Cancer cells divide rapidly compared to normal cells in the body. During cell division, cancer cells need to duplicate their genome by DNA replication. The failure of genome duplication leads to cancer cells' death. Therefore, inhibitors of DNA replication could specifically kill cancer cells. Based on this concept, many chemotherapeutic agents were developed and have been used to treat cancer patients. However, there are a limited number of agents available in the clinical setting, and some of those that do exist have low efficacy and severe side effects. Therefore, if we can find the compounds that effectively block DNA replication either by directly damaging DNA or by inhibiting other cellular mechanisms, the options for cancer treatment will be broadened. With this in mind, we developed a quantitative high-throughput ELG1-luciferase reporter gene assay. Small molecules that specifically block ELG1 function in response to DNA damage can be identified by monitoring the suppression of luciferase activity. Since ELG1 defines a pathway for repairing DNA damage, agents blocking ELG1 function can be used to sensitize cancer cells to chemotherapeutic agents whose mechanism of action involves the induction of DNA damage.
Assay Protocol Summary: For genotoxicity screening, 2,000 cells in 4 uL/well were dispensed into white, solid-bottom 1536-well plates using a solenoid-based dispenser. Following transfer of 1 uL 5-Fluorouridine and 23 nL compound or DMSO vehicle by a pin tool, the plates were incubated 16 hr at 37 °C and 5% CO2. 5 ul ONE-Glo (Promega) was then added to each plate and following a 30 min incubation at room temperature, luciferase activity was quantified on a ViewLux CCD-based plate reader.
Potency means the concentration at half of the fitted maximal effect.

SMILES | Potency
CN(CC(=O)Nc1ccc(OC(F)(F)F)cc1)C(=O)C1CCC1 | inactive
O=C(C(NS(=O)(=O)c1cccc2nsnc12)c1ccccc1)N1CCN(c2ccccn2)CC1 (centres undefined) | inactive
Cc1ccc([C@@H]2CC=C(C(=O)O)[C@H](c3cccc(Cl)c3)N2S(=O)(=O)c2ccc(C)cc2)cc1 | inactive
OC(CN=c1sc2ccccc2n1CC(O)COc1ccccc1)COc1ccccc1 (centres undefined) | 20.6 µM (active)
O=C(CC(=O)Nc1ccc(Cl)c(Cl)c1)N/N=C/c1ccc(O)cc1 | inactive
O=C(CN1C(=O)c2cccc3cccc(c23)C1=O)N1CCCCC1 | inactive
COc1ccc(S(=O)(=O)N2CCN(CC(=O)N3CCOCC3)CC2)cc1OC | inactive
O=S1(=O)CCOC[C@H](CC2CCCCC2)N1Cc1ccc(F)cc1 | inactive
CCc1nc(N2CCN(c3nc(C)cc(C)n3)CC2)c2oc3ccccc3c2n1 | inactive
CCCCC(CC)CNCc1cccn1CCN1CCOCC1 (centres undefined) | inactive
Cc1ccccc1NC(=O)NC1(C(=O)N2CCCC2)CCCCC1 | inactive
O=C(CN1C(=O)NC2(CCCCCCC2)C1=O)NCc1ccc(F)cc1 | inactive
CCCCC(=O)Nc1nc(C)c(-c2csc(Nc3ccc(Cl)cc3)n2)s1 | 20.6 µM (active)
COCCN1C(=O)C(=O)/C(=C(/O)c2ccc(S(=O)(=O)N3CCCCC3)cc2)C1c1ccc(OC)c(OC)c1 (centres undefined) | inactive
COCCN(CCOC)c1nc(N)c2c(N)nc3c(c2c1C#N)CC(=O)N3Cc1ccc(Cl)cc1 | 5.17 µM (active)
CCCN(CC(=O)Nc1ccccc1C)C(=O)c1ccc2[nH]c3c(c2c1)CC(C)CC3 (centres undefined) | 9.2 µM (active)
CC(C)(C)OC(=O)N1CCC(C(=O)NNC(=O)c2ccc(Cl)cc2Cl)CC1 | inactive
COc1ccc(C2(c3ccc(OC)cc3)NC(=O)N(CC(=O)Nc3cc(C)on3)C2=O)cc1 | inactive
COc1ccc(S(=O)(=O)N2CCOCC2)cc1C(=O)NC1CCCCC1 | inactive
Cc1cccc(NS(=O)(=O)c2ccc(C)c(C(=O)NCC(c3ccccc3)N(C)C)c2)c1 (centres undefined) | inactive
c1coc(CNc2ncnc3ccccc23)c1 | inactive
O=C(CN1CCCCCC1)N1c2ccccc2Sc2ccc(C(F)(F)F)cc21 | inactive
Cc1ccc(NC(=O)C2CCC(C(C)(C)C)CC2)cc1S(=O)(=O)N1CCOCC1 (centres undefined) | 23.1 µM (active)
CC(C)(C)c1ccc(Oc2ccc(N)cc2)cc1 | 7.31 µM (active)

SMILES | Potency
COC(=O)c1c(NC(=O)CCCC(=O)O)sc2c1CCCCC2 | inactive
O=C1NCC(=O)N(Cc2ccccc2)/C1=C/c1ccccc1 | inactive
CCOc1ccccc1-c1cc(C(=O)N/N=C(\C)c2cccnc2)c2ccccc2n1 | inactive
CCC(=O)Nc1ccccc1N1CCN(S(C)(=O)=O)CC1 | inactive
C[C@H]1COC(=O)[C@H](CC(=O)OC(C)(C)C)C/C=C\C[C@@H](CC(=O)N[C@H](CO)Cc2ccccc2)C(=O)N1 | inactive
O=C1c2ccccc2[C@@H]2C[C@@H](O)[C@H](Nc3ccccc3Cl)CCN12 | inactive
Cc1nc2ccc(NC(=O)C3CCCCC3)cc2s1 | inactive
COc1ccc(CN(C(=O)CSc2nnc(-c3ccc(OC)c(OC)c3)o2)c2ccc(F)cc2)cc1 | 16.4 µM (active)
O=C(NCC(c1ccco1)N1CCc2ccccc21)c1cccc(F)c1 (centres undefined) | inactive
COc1ccc2nc(Nc3nc4ccc(NC(C)=O)cc4s3)sc2c1 | inactive
C=CCC[C@H](Cc1ccc(F)cc1)C(=O)OC[C@@H](NC(=O)[C@@H](CC=C)CC(=O)N[C@H](CO)Cc1ccccc1)C(C)(C)C | inactive
Cc1ccc(NC(=O)C(C)OC(=O)Cc2c[nH]c3ccccc23)cc1S(=O)(=O)N1CCOCC1 (centres undefined) | 18.3 µM (active)
Cc1ccc2nc(SCC(=O)Nc3cccc4ccccc34)nc(=O)n2c1 | inactive
Cn1c(=O)n(C)c2cc(S(=O)(=O)Nc3ccc(F)cc3)ccc21 | inactive
COc1ccc(-c2cc(C(=O)N(C)Cc3ccccc3)c3ccccc3n2)cc1 | 23.1 µM (active)
O=C(CN1CCN(S(=O)(=O)/C=C/c2ccccc2)CC1)Nc1ccc(N2CCOCC2)cc1 | inactive
O=C1C(=O)N(CCN2CCOCC2)C(c2cccc(Cl)c2)/C1=C(/O)c1ccc2c(c1)OCO2 (centres undefined) | inactive
COC(=O)CNC(=O)c1cc(-c2ccncc2)nc2ccccc12 | inactive
CCCCCCSc1ccc(-c2nc3ccc(Cl)cn3c2NCc2ccccc2)cc1 | inactive
CCN(CC)S(=O)(=O)c1cc(C(=O)Nc2cc(S(=O)(=O)N3CCOCC3)ccc2N2CCCC2)ccc1F | inactive
Cc1cccc(-c2nc3ccccc3c(=O)n2NC(=O)Cc2ccc(Cl)cc2)c1 | inactive
C=CCn1cc(C(=O)NCc2ccc(Cl)cc2)c(=O)c2cc(S(=O)(=O)N(CC)CC)ccc21 | 8.2 µM (active)
COC(=O)[C@]1(Cc2ccccc2)N[C@H](CN(C)S(=O)(=O)c2ccc(OC(F)(F)F)cc2)[C@@H]2C(=O)N(Cc3ccccc3)C(=O)[C@@H]21 | inactive
Cc1ccc(S(=O)(=O)NCCC(=O)OCC(=O)N(C)c2ccccc2)cc1 | inactive

SMILES | Potency
CC1C(=O)N(Cc2ccccc2)c2ccccc2N1C(=O)c1ccccc1 (centres undefined) | 25.9 µM (active)
COc1cc2ccccc2cc1C(=O)N(CCN(C)C)c1nc2c(F)cccc2s1 | inactive
O=C(COc1ccc(S(=O)(=O)Nc2cccc(C(F)(F)F)c2)cc1)N1CCOCC1 | inactive
COc1ccccc1CNC(=O)[C@@H]1CCCN1C(=O)[C@@H]1Cc2ccccc2CN1C(=O)OC(C)(C)C | inactive
COc1ccc(S(=O)(=O)Nc2cccc3c2O[C@H](CN(C)S(=O)(=O)c2ccc(OC)cc2)[C@@H](C)CN([C@H](C)CO)C3=O)cc1 | inactive
Cc1ccccc1CNC(=O)CCC(=O)N1Cc2ccccc2Oc2ncccc21 | inactive
Cc1cc(C)c(S(=O)(=O)N2CCCC2CNC(=O)c2ccc3c(c2)OCO3)c(C)c1 (centres undefined) | inactive
COc1ccc(CNC(=O)C[C@H]2C[C@H](C(=O)N3CCOCC3)[C@@]3(C)c4[nH]c5cc(CCC(=O)N(C)C)ccc5c4CCN3C2=O)cc1OC | inactive
Cc1csc(SCC(=O)N(c2ccccc2)C(C)C)n1 | inactive
CCOc1ccc(NC(=O)CSc2nc3c(c(=O)n2-c2ccccc2OC)SCC3)cc1 | inactive
Cc1ccc(CSCC(=O)N(C)CC(=O)Nc2ccc(C)cc2)cc1 | inactive
CC(=O)N1c2ccc(S(=O)(=O)N3CCCC(C(=O)Nc4ccc(C)cc4C)C3)cc2CC1C (centres undefined) | inactive
CCOc1ccc(C(=O)Nc2ccc(S(=O)(=O)NCC3CCCO3)cc2)cc1OCC (centres undefined) | inactive
COc1ccc(OCCNC(=O)c2cc(C3CC3)nc3c2cnn3C(C)C)cc1 | inactive
CC(C)c1nc(N2CCOCC2)c(C#N)c2c1COC(C)(C)C2 | inactive
CCN(C[C@H]1N[C@@](CC)(C(=O)OC)[C@H]2C(=O)N(Cc3ccccc3)C(=O)[C@@H]12)S(=O)(=O)c1ccccc1 | inactive
C=CCC[C@@H](Cc1ccc(F)cc1)C(=O)OC[C@@H](C)NC(=O)[C@H](CC=C)CC(=O)N(CCO)Cc1ccccc1 | inactive
COc1cc(-c2nc(S(=O)(=O)c3ccc(Cl)cc3)c(N(C)C)o2)cc(OC)c1OC | 8.2 µM (active)
COc1ccc(-c2cc(C(=O)n3cnc4ccccc43)c3ccccc3n2)cc1 | inactive
Cc1noc(C)c1S(=O)(=O)N(C)C[C@H]1Oc2ccc(NC(=O)C3CCCCC3)cc2C(=O)N([C@H](C)CO)C[C@@H]1C | inactive
COc1cccc(OC)c1C(=O)OCC(=O)/C(C#N)=C(\C)N | inactive
CC(CC(=O)Nc1cc(C(F)(F)F)ccc1Cl)c1ccccc1 (centres undefined) | inactive
COc1ccc(CC(=O)Nc2nc(-c3ccc(F)c(F)c3)cs2)cc1OC | inactive
CSc1ncccc1C(=O)NCC(c1ccco1)N1CCCCC1 (centres undefined) | inactive

SMILES | Potency
O=C(Nc1cc(C(F)(F)F)ccc1Cl)c1cc(C2CC2)on1 | inactive
CCCc1nc2c([nH]1)C(c1cccnc1)C(C#N)=C(N)O2 (centres undefined) | inactive
COC(=O)c1ccc2c(=O)n(CCN3CCOCC3)c(SCC(=O)Nc3cccc(OC)c3)nc2c1 | inactive
COc1ccc(C(=O)C2CCCN(S(=O)(=O)c3cccc(C)c3)C2)c(C)c1 (centres undefined) | inactive
COC(=O)c1ccc(NC(=O)C23CC4CC(C2)CC(n2cnc(Cl)n2)(C4)C3)cc1 | 5.8 µM (active)
Cc1cc2oc(=O)cc(CN3CCN(S(=O)(=O)c4cccs4)CC3)c2cc1C(C)C | 2.31 µM (active)
O=C1C=CN2CCCC2CC1 (centres undefined) | inactive
COC(=O)c1[nH]c2cccc(C)c2c1NC(=O)CN1CCCc2ccccc21 | 18.4 µM (active)
O=C1C=C(c2cc(C(F)(F)F)cc(C(F)(F)F)c2)C[C@@H](c2ccc3c(c2)OCO3)C1 | inactive
COCCNc1cc(-c2ccccc2)nc2cc(-c3cccc(F)c3)nn12 | 18.3 µM (active)
Cc1ccc2nc(NC(=O)C3CCN(S(=O)(=O)c4ccc5c(c4)oc(=O)n5C)CC3)sc2c1 | 10.3 µM (active)
NS(=O)(=O)c1cccc(NC(=O)CN2CCCc3ccccc32)c1 | inactive
CC(C)COc1ccc(C(=O)NNC(=O)CCC(=O)c2cccs2)cc1 | inactive
Cc1ccccc1NC(=O)CSc1nc2ccc(Nc3nc(N4CCOCC4)nc(N4CCOCC4)n3)cc2s1 | 1.3 µM (active)
COc1ccc(C(=O)Nc2ccccc2C(=O)NCc2ccco2)cc1 | inactive
COc1cccc(/C=N/Nc2cc(C)nc(-c3ccccc3O)n2)c1O | 5.8 µM (active)
Cc1ccc(C(=O)C[n+]2cc(-c3ccccc3)n3c2CCCCC3)cc1 | inactive
COc1cccc(CNC(=O)COc2cc(O)c3c(c2)OC(C)(C)CC3=O)c1 | inactive
CCOc1ccc(NC(=O)CSc2nc3ccccc3c(=O)n2Cc2cccs2)cc1 | inactive
CC(=O)Nc1ccc(S(=O)(=O)Nc2nc(-c3ccc(C(C)(C)C)cc3)cs2)cc1 | inactive
O=C(Nc1cc(Cl)cc(Cl)c1)C(NCCCO)c1ccccc1 (centres undefined) | inactive
COc1ccc(-c2noc(C(C)NS(=O)(=O)c3ccc(NC(C)=O)cc3)n2)cc1 (centres undefined) | inactive
